Screens (PubChem BioAssay)
A selection: hits, their analogues and other compounds. The true share with any hit is near 7.4%.
FLuc inh-1 – Firefly luciferase inhibition profiling of diverse chemical library using quantitative high-throughput screening | Potency, µM (titrated, usually from 115 µM), usual class: inhibitors | AID 1347043, 2019 | 2.5% of 76,000 active | Luciferin 4-monooxygenase (Photinus pyralis), P08659 | purified P. pyralis luciferase, luminescence, biochemical; further: nearly all actives have a fitted effect of over 65% in size
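FLuc 10nM, D-luciferin 10uM, ATP 10uM, Mg acetate 10mM, Tris acetate pH 7.5, Tween/BSA; cpd qHTS; enzyme added last; CCD luminescence.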
HEK293 viab – GF-AFC viability counterscreen for inhibitors of alpha-synuclein gene (SNCA) expression. 0.12% of 150,000 active. HEK-293-SNCA-luc viability, GF-AFC fluorescence, 24 h. Potency, µM (titrated, usually from 57.1 µM), actives largely listed as cytotoxic; further: nearly all actives have a fitted effect of over 30% in size
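HEK-293-SNCA-luc cells (1500/well) plated 24 h, then exposed 24 h to a dilution series; GF-AFC added 30 min at 37C, fluorescence 405/540 nm; normalised to medium-only and DMSO wells, Hill fit.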
NPR1 antag – Natriuretic polypeptide receptor (hNpr1) antagonism - Primary qHTS. Atrial natriuretic peptide receptor 1 (Homo sapiens), P16066. 1.6% of 76,000 active. HEK293 hNpr1 GloSensor cGMP, ANP-stimulated luminescence. Potency, µM (series often up to 46.3 µM), hits mostly inhibitors. AID 1347048, 2019; calls by dose curve; further: nearly all actives have a fitted effect of over 60% in size
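Compound pre-incubated 30 min at room temperature on GloSensor-loaded HEK293 cells stably carrying hNpr1 and the pGS-40F cGMP biosensor. Stimulation uses hNppA at 0.1 nM final; luminescence is taken at baseline and 20 min post-agonist.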
SNCA expr inhib – Primary qHTS assay for inhibitors of alpha-synuclein gene (SNCA) expression | HEK-293 SNCA-luciferase knock-in, luminescence, 24 h | Potency, µM (titrated, usually from 57.2 µM), actives largely listed as inhibitors | 0.17% of 140,000 active; further: nearly all actives have a fitted effect of over 45% in size
HEK cytotox – Cytotoxic Profiling in HEK 293 Cell Line of Diverse Libraries Using Quantitative High-Throughput Screening; HEK 293 viability, ATP luminescence (CellTiter-Glo), 48-72 h; Potency, µM (top dose mostly 115 µM), hits mostly inhibitors; 6.6% of 94,000 active; further: nearly all actives have a fitted effect of over 60% in size
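Pintool-delivered compounds were incubated with HEK 293 cells (250 cells/well) at 37 degree Celsius for 48 or 72 hr. ATP-dependent luminescence (CellTiter-Glo) then reported remaining viable cells.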
3T3 cytotox – Cytotoxic Profiling in NIH 3T3 Cell Line of Diverse Libraries Using Quantitative High-Throughput Screening; Potency, µM (series often up to 96.7 µM), actives largely listed as inhibitors; AID 1345082, 2018; NIH 3T3 viability, CellTiter-Glo ATP luminescence, 48-72 h; 4.3% of 94,000 active; further: nearly all actives have a fitted effect of over 55% in size
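Viability of NIH 3T3 cells after 48 or 72 hr compound treatment at 37 °C was assessed by CellTiter-Glo, with luminescence imaged following a 10 min room-temperature step.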
FLuc SDR -ATP – Firefly luciferase (FLuc-C-HiBiT) SDR gain of signal screen - without ATP; Potency, µM (doses to about 32.7 µM), actives largely listed as activators; shares compounds with FLuc inh-1; 7.8% of 1,300 active; Purified FLuc-C-HiBiT, Nano-Glo HiBiT luminescence, no ATP; AID 1963318, 2024; further: nearly all actives have a fitted effect of over 55% in size
FLuc SDR ATP – Firefly luciferase (FLuc-C-HiBiT) SDR gain of signal screen - plus ATP | shares compounds with FLuc inh-1 | purified FLuc-C-HiBiT + ATP, HiBiT complementation luminescence | Potency, µM (highest dose often 32.7 µM), most hits filed as activators | 8.7% of 1,300 active | AID 1963319, 2024;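 further: signal reports ligand binding via conformational change of the enzyme rather than luciferase catalysis; nearly all actives have a fitted effect of over 55% in size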
FLuc inh-2 – Firefly luciferase (FLuc-C-HiBiT) enzymatic inhibition screen - Functional assay; Potency, µM (doses to about 32.7 µM), usual class: inhibitors; shares compounds with FLuc inh-1; AID 1963320, 2024; purified FLuc-C-HiBiT enzyme, luciferin luminescence; 42% of 1,300 active; further: nearly all actives have a fitted effect of over 70% in size
Large screens that a line does not name were inactive (follow-up assays come after a bar, where shown). Unless noted, the call rests on the fitted dose curve; in most records, active means well fitted curve in the direction sought with a large enough effect; inconclusive means small, poorly fitted or top-dose-only effect, or another doubt; inactive means no such curve, though single readings can be large; an effect the other way counts as inactive or inconclusive.

O=C(NCc1cccc(Cl)c1)C1CCCN(c2nn3cc(-c4ccc(F)cc4)nc3s2)C1 (stereo not given)	none (no result: FLuc inh-1, NPR1 antag, HEK cytotox, 3T3 cytotox) | FLuc SDR -ATP inactive | FLuc SDR ATP inconclusive | FLuc inh-2 inconclusive
Nc1nccc(-c2c(-c3ccc(F)cc3)ncn2C2CCNCC2)n1	none (no result: FLuc inh-1, HEK293 viab, NPR1 antag, SNCA expr inhib, HEK cytotox, 3T3 cytotox) | FLuc SDR -ATP inactive | FLuc SDR ATP inactive | FLuc inh-2 inactive
O=C(NC1CCCN(c2cc(-c3ccc(Cl)cc3)[nH]n2)C1)c1ccoc1 (stereo not given)	FLuc inh-1 inconclusive, HEK293 viab inconclusive, HEK cytotox inconclusive, 3T3 cytotox inconclusive
CCCN1C(=O)c2ccc(-c3nc4ccccc4s3)cc2C1=O	none (no result: FLuc inh-1, HEK293 viab, NPR1 antag, SNCA expr inhib, HEK cytotox, 3T3 cytotox) | FLuc SDR -ATP inconclusive | FLuc SDR ATP inactive | FLuc inh-2 2µM
CNC(=O)[C@@H]1CN(C(=O)c2ccc(C)[nH]c2=O)C[C@H]1c1nc(COC)no1	HEK293 viab inconclusive, 3T3 cytotox inconclusive
CC1(CCCCc2ccccc2)COc2ccc(C(=O)NCc3cccnc3)cc2N1 (stereo not given)	HEK cytotox inconclusive, 3T3 cytotox inconclusive
Cc1nc(C)c(C(=O)N2CCC(Oc3ccc(-c4noc(-c5ccccc5)n4)cc3)C2)s1 (stereo not given)	FLuc inh-1 5.6µM, HEK293 viab inconclusive, NPR1 antag 6.3µM, HEK cytotox inconclusive, 3T3 cytotox inconclusive | FLuc SDR -ATP inactive | FLuc SDR ATP inactive | FLuc inh-2 inconclusive
CC(=O)Nc1cc(-c2nc3ccccc3s2)ccc1C	none (no result: FLuc inh-1, NPR1 antag, HEK cytotox, 3T3 cytotox) | FLuc SDR -ATP inactive | FLuc SDR ATP inactive | FLuc inh-2 inconclusive
Cc1ccc(-c2nnc(SCc3ccccc3C#N)o2)cc1	none (no result: FLuc inh-1, NPR1 antag, HEK cytotox, 3T3 cytotox) | FLuc SDR -ATP inactive | FLuc SDR ATP inconclusive | FLuc inh-2 2.2µM
COc1ccc(-c2cc3c(ccn3C(C)C)c(C(=O)NCc3c(C)cc(C)[nH]c3=O)n2)cc1	HEK cytotox inconclusive, 3T3 cytotox inconclusive
COc1ccc(C(=O)N2CCCCC2c2nc(CCOc3cccc(C)c3)no2)cn1 (stereo not given)	NPR1 antag inconclusive, HEK cytotox inconclusive, 3T3 cytotox inconclusive
O=C(O)c1cccc(-c2noc(-c3ccccc3C(F)(F)F)n2)c1	none (no result: FLuc inh-1, HEK293 viab, NPR1 antag, SNCA expr inhib, HEK cytotox, 3T3 cytotox) | FLuc SDR -ATP inactive | FLuc SDR ATP 0.12µM | FLuc inh-2 0.062µM
COc1ccc(-c2cc3c(cn2)CN(Cc2cccnc2)CCN3)cc1F	FLuc inh-1 5µM, NPR1 antag inconclusive, HEK cytotox inconclusive | FLuc SDR -ATP inconclusive | FLuc SDR ATP inactive | FLuc inh-2 14µM
Cc1ccccc1CN1CCc2nc(N3CCN(C)CC3)[nH]c(=O)c2CC1	none
CCc1nc(-c2ccc(OC3CCN(C(=O)C4CC4)C3)cc2)no1 (stereo not given)	FLuc inh-1 7.9µM, NPR1 antag inconclusive, HEK cytotox inconclusive, 3T3 cytotox inconclusive | FLuc SDR -ATP inactive | FLuc SDR ATP inactive | FLuc inh-2 inconclusive
O=C(Nc1nn(-c2cccc(F)c2)c2cccc(N3CCOCC3)c12)C1CCC1	FLuc inh-1 7.9µM, NPR1 antag inconclusive, HEK cytotox 45µM, 3T3 cytotox inconclusive | FLuc SDR -ATP inconclusive | FLuc SDR ATP inactive | FLuc inh-2 inconclusive
COc1cccc(Nc2cccc(CN3CCCC(C)(NC(C)=O)C3)c2)c1 (stereo not given)	HEK cytotox inconclusive, 3T3 cytotox inconclusive
O=C(CCC1CCCC1)N1CCc2c([nH]c3ccccc23)C1c1ccc(F)cc1 (stereo not given)	none (no result: FLuc inh-1, NPR1 antag, HEK cytotox, 3T3 cytotox)
O=C(O)c1ccc(-c2noc(-c3ccccc3C(F)(F)F)n2)cc1	none (no result: FLuc inh-1, HEK293 viab, NPR1 antag, SNCA expr inhib, HEK cytotox, 3T3 cytotox) | FLuc SDR -ATP inactive | FLuc SDR ATP inconclusive | FLuc inh-2 inconclusive
Cc1ccc(CN2CCCCC23Cc2ccccc2CNC3=O)cc1C (stereo not given)	HEK cytotox inconclusive, 3T3 cytotox inconclusive (no result: FLuc inh-1, NPR1 antag)
COc1ccc(-c2cn3nc(N4CCCC(C(=O)NCc5ccccc5OC)C4)sc3n2)cc1 (stereo not given)	none (no result: FLuc inh-1, NPR1 antag, HEK cytotox, 3T3 cytotox) | FLuc SDR -ATP inactive | FLuc SDR ATP inactive | FLuc inh-2 inconclusive
C=C1[C@H](CO)[C@@H](O)C[C@@H]1n1cnc2c(=O)[nH]c(N)nc21	none (no result: FLuc inh-1, NPR1 antag, SNCA expr inhib, HEK cytotox, 3T3 cytotox) | FLuc SDR -ATP inactive | FLuc SDR ATP inactive | FLuc inh-2 inactive
